Assay outcomes as filed in PubChem.
RORgamma inh: blocks mouse ROR gamma transcriptional activity. P51450. Drosophila S2 Gal4-RORgamma UAS-luciferase reporter, 20 h. Potency, µM (series often up to 53.6 µM), hits mostly inhibitors. 5.4% of 310,000 active. AID 2551; further: nearly all actives have a fitted effect of over 60% in size
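Stably transfected Drosophila Schneider cells are the test system, with ROR gamma fused to Gal4 and luciferase under UAS control; luminescence is read after 20 hr of 700 uM copper sulfate induction at ambient temperature.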
VP16 counter: counter-screen for ROR gamma inhibitors: Gal4-VP16 reporter | Potency, µM (series often up to 53.6 µM), most hits filed as inhibitors | 3.5% of 310,000 active | Drosophila S2 Gal4-VP16 UAS-luciferase, luminescence, 20 h;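 further: Gal4-VP16 expression switched on by copper sulfate through the metallothionein promoter; nearly all actives have a fitted effect of over 50% in size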
Six1-Eya2 blk: inhibitors of human Six1/Eya2 interaction; AlphaScreen GST-Six1/His-Eya2 binding, biochemical; stronger effect = lower value; activity change, % (concentration not given with the values); AID 651725; 0.56% of 360,000 active; Q15475+O00167; in the data active means activity change below about -65%; inconclusive means mostly about -30% to -63%
Target sequence (O00167 whole entry, looked up): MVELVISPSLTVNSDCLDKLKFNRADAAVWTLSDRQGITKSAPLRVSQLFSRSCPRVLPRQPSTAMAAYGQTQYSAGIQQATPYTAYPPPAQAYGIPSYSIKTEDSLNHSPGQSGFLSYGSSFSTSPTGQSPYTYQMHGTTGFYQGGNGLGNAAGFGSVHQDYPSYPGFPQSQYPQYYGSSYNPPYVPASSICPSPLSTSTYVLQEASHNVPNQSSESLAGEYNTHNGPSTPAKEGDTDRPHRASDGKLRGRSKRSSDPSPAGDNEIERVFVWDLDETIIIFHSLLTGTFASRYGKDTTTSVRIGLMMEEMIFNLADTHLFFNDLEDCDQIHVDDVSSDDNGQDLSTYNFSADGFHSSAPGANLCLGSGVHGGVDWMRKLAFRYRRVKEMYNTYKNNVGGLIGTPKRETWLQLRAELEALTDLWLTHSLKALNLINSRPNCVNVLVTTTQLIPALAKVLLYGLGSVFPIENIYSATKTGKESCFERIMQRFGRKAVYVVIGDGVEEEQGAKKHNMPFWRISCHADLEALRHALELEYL
Target sequence (Q15475 whole entry, looked up): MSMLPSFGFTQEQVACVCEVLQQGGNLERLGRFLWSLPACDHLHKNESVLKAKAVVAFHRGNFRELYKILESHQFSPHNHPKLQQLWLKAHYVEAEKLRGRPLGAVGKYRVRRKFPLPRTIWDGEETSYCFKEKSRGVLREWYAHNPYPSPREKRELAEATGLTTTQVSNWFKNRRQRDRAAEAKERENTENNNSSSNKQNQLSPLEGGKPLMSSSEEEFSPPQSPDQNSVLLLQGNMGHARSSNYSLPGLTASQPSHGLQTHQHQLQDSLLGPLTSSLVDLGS
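Homogeneous AlphaScreen proximity assay pairing GST-Six1 with His-tagged Eya2 (added as 5X mix: 250 nM and 500 nM) in 50 mM Tris pH 8.0, 300 mM NaCl, 1 mM TCEP. Glutathione donor and nickel acceptor beads; 1 h, 37 °C, dark.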
CBFb-RUNX1 inh: blocks binding between human CBF-beta and RUNX1; 230,000 tested, under 10 active; AlphaScreen CBFb-His/RUNX1-biotin binding, biochemical; Potency, µM (titrated, usually from 59.8 µM), most hits filed as inhibitors; AID 1477
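Interaction loss through any mechanism counts as activity. Pre-formed complex of His-CBF-beta and biotin-RUNX1 (30 nM apiece) is incubated with compound 15 min, then with 50 ng nickel and 50 ng streptavidin beads for 90 min before AlphaScreen detection.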
CtBP-E1A blk: blocks the CtBP interaction with E1A; AlphaScreen GST-E1A/His-CtBP binding, 1536-well; stronger effect = lower value; activity change, % (no concentration beside the values); 0.49% of 340,000 active; in the data active means activity change below about -65%; inconclusive means mostly about -30% to -63%
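Steps: dispense buffer (Tris pH 8.0, NaCl 300 mM, TCEP 1 mM, BSA, Tween 20); add 5X protein mix (GST-E1A, His-CtBP, 125 nM each); pin 23 nL compound; 2 h at 37 °C, dark; add 5X beads (50 ug/mL); 1 h; read.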
MBNL1 CUG block: inhibitors of human MBNL1 binding to CUG repeat RNA. 0.036% of 280,000 active. Potency, µM (top dose mostly 57.5 µM), most hits filed as inhibitors. AID 2675. TR-FRET MBNL1-His/biotin-(CUG)12 binding, 665/545 ratio. Q9NR56; active means well fitted inhibition curve with a large enough effect in the signal ratio, with a control signal flat, not every such curve was filed as active; inconclusive means small, poorly fitted or top-dose-only effect, or effect the other way, or a change in a side signal; inactive means no such curve, though single readings can be large or run the other way; the % refers to the signal ratio
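Compound titration spanned 92 nM–58 uM against the MBNL1-His/biotin-(CUG)12 complex. After 60 min at room temperature with 5 nM streptavidin-XL665 and 0.055 ng/ul terbium anti-His, ratiometric 665/545 nm emission (Ex 340 nm) normalized to controls.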
Numbers stand for hits; n = inactive; u = inconclusive; x = no result given; [ ] = another dose, or the depositor's remark. Shown are actives, neighbours in structure and some others; about 5.5% of the full set was active somewhere. Unless noted, the call rests on the fitted dose curve; in most records, active means well fitted curve in the direction sought with a large enough effect; inconclusive means small, poorly fitted or top-dose-only effect, or another doubt; inactive means no such curve, though single readings can be large; an effect the other way counts as inactive or inconclusive.

SMILES	RORgamma inh	VP16 counter	Six1-Eya2 blk	CBFb-RUNX1 inh	CtBP-E1A blk	MBNL1 CUG block
Oc1ccc(Cl)cc1C1=Nc2ccccc2N=C(c2ccco2)C1	u	u	n	n	n	n
CCN(CC)CCNC(=O)CCN1N=C(c2ccccc2)CCC1=O	n	n	n	x	n	n
O=C1c2ccccc2C(=O)C1c1ccccn1	u	n	n	n	n	n
O=C(NN=C1CCN(Cc2ccccc2)CC1)c1cc(Br)ccc1O	3.5µM	u	n	n	x	n
O=C(NC(=S)Nc1cnc2ccccc2c1)c1ccccc1	5.6µM	u	n	n	n	n
O=[N+]([O-])C(/C=C(\Cl)[N+](=O)[O-])=C(N1CCCCC1)N1CCCCC1	u	14µM	n	n	n	n
CCOC(=O)c1ccc(NC(=O)c2nc[nH]c2C(=O)NCCNC(=O)c2[nH]cnc2C(=O)Nc2ccc(C(=O)OCC)cc2)cc1	x	x	n	x	n	x
Cc1ccc(S(=O)(=O)N2CCOCC2)cc1C(=O)NC(=S)N1CC(C)OC(C)C1 (configuration not stated)	4.5µM	16µM	n	n	x	n
O=C(COc1ccccc1[N+](=O)[O-])Nc1ccc(NC(=O)c2cc3ccccc3o2)cc1	u	u	n	n	n	n
COc1cccc(NC(=S)NC2CC3CCCC(C2)N3CC(C)C)c1 (configuration not stated)	10µM	n	n	n	n	n
O=c1c(Cl)nc2cc(Cl)ccc2n1CCNc1ncc(C(F)(F)F)cc1Cl	11.2µM	5.01µM	n	n	n	n
COc1cc(SC#N)ccc1N=Cc1c(C)[nH]n(-c2ccc(C)c(C)c2)c1=O	4.5µM	4.5µM	-66	n	u	x
Cc1ccc(-n2c(-c3ccncc3)n[nH]c2=S)cc1	11µM	n	n	n	n	n
COc1cc(CCCN2C(=S)NC[C@@H]2c2ccccc2)cc(OC)c1OC	10µM	u	n	n	n	n
CCOc1ccccc1NC(=S)Nc1ccccc1F	11.2µM	u	n	n	n	n
Fc1cccc2sc(Nc3nc4cc5c(cc4s3)OCO5)nc12	6.3µM	7.1µM	n	n	n	x
CCCCc1cc(=O)oc2cc(O)cc(O)c12	n	22µM	n	n	n	n
CC1(C(=O)NS(=O)(=O)C2CC2)CCCN(C(=O)c2ccc(F)c(Cl)c2)C1 (configuration not stated)	x	x	n	x	n	x
O=C(O)c1ccc(/C=C/c2ccc3cccc(O)c3n2)cc1	2.8µM	0.56µM	n	n	n	u
CC(C)[C@H](N)c1cn([C@@H](CC(N)=O)C(=O)N2CCNCC2)nn1	x	x	n	x	n	x
CC(Oc1ccc(Br)cc1Cl)C(=O)Nc1ccncc1 (configuration not stated)	n[1.91 µM]	u	n	x	n	n
CC(=O)NNC(=S)NC(=O)c1cccc([N+](=O)[O-])c1	n[10 µM]	n	n	n	n	x
CCCn1c(C(O)c2cc(OC)c(OC)c(OC)c2)nc2ccccc21 (configuration not stated)	u	u	n	x	x	n
CC(C)(C)c1ccc(S(=O)(=O)/N=C2\C=C(NS(=O)(=O)c3ccccc3)C(=O)c3ccccc32)cc1	n	n	u	x	n	u
CC(=O)c1cccc(NS(=O)(=O)c2ccc(NC(=O)N3CCCCC3)cc2)c1	n	10µM	n	x	n	n
SMILES	RORgamma inh	VP16 counter	Six1-Eya2 blk	CBFb-RUNX1 inh	CtBP-E1A blk	MBNL1 CUG block
Nc1cnccc1Oc1cccc(C(F)(F)F)c1	x	x	n	x	n	x
O=c1c(-c2ccc(F)cc2)nc2cnc(Nc3ccccc3)nc2n1Cc1cccs1	n	n	x	x	x	x
CC1(C(=O)Nc2ccc3ccccc3c2)CCC(=O)N1C1CC1 (configuration not stated)	x	x	n	x	n	x
O=C(O)c1ccc(-c2ccc(/C=N/Nc3ccc([N+](=O)[O-])cc3)o2)cc1	n	n	n	n	n	u
Nc1nnnn1/N=C/c1cc(Br)ccc1O	x	x	-92.3	x	-93.8	x
CCCCC1=CC2=C(OC(C)=O)C(=O)C(C)(OC(=O)C3CCCC3)C(=O)C2=CO1 (configuration not stated)	n	n	x	u	x	x
COc1cc(S(=O)(=O)Nc2ccccc2)ccc1N=Cc1c(C)[nH]n(-c2ccc(C)cc2)c1=O	n	n	x	u	x	n
CCOc1ccc(Cl)cc1-c1cc(C(=O)Nc2ccc(Br)cc2)[nH]n1	x	x	n	x	n	x
O=C(CCN1C(=O)c2ccccc2C1=O)NC(=S)Nc1cccc(Cl)c1	11.2µM	u	n	n	n	n
O=C(NCCc1ccccc1)c1ccc2c(c1)OCCCO2	0.35µM	0.63µM	n	x	n	n
O=C(O)c1ccc(CNS(=O)(=O)c2ccc(Oc3ccccc3Cl)cc2)cc1	n	n	n	x	n	u
COc1cc2c(cc1NC(=S)Nc1cccc3ccccc13)oc1ccccc12	10µM	11µM	n	u	n	n
Cc1cccc(NS(=O)(=O)Cc2ccccc2)n1	n	n	n	n	n	n
O=C(O)CC1S/C(=N\N=C2\C(=O)Nc3ccccc32)N(c2ccc(O)cc2)C1=O (configuration not stated)	n	n	n	x	n	u
CCOc1ccc(NC(=O)CN(C)C(=O)c2ccc(=O)[nH]c2)cc1OCC	11µM	n	n	x	n	n
CC(OC(=O)CSc1ccc(F)cc1)C(=O)NC1(C#N)CCCCC1 (configuration not stated)	n	n	n	x	n	n
Brc1ccccc1/C=N/Nc1ccc2ccccc2n1	0.32µM	8.9µM	n	n	n	n
CCSC1=NN2CCS(=O)(=O)N=C2S1	n	n	n	n	n	n
CCOC(=O)c1cnc(-n2nc(C)cc2C)nc1Nc1ccc(N(C)C)cc1	0.79µM	1.1µM	n	u	n	n
CCOC(=O)c1ccc(NC(=O)c2nc[nH]c2C(=O)N[C@@H](CC(C)C)C(=O)OCc2ccccc2)cc1	1.1µM	u	n	n	n	n
Cc1cc(C(=O)CSc2nncs2)c(C)n1Cc1ccco1	n	u	n	n	n	n
CC[C@]12c3[nH]c4cc(CCC(=O)N(C)C)ccc4c3CCN1C(=O)[C@@H](CC(=O)NCCCOC)C[C@@H]2C(=O)N1CCN(C(=O)c2ccco2)CC1	x	x	n	x	n	x
CCN1c2ccccc2-c2nc3ccccc3n2C1c1cccs1 (configuration not stated)	13µM	u	n	u	n	n
COc1cc(N/N=C/c2ccccc2O)ncn1	7.1µM	7.1µM	-88	x	-96	n
O=C(N/N=C/c1cccc(C(F)(F)F)c1)c1ccc(O)cc1	1.12µM	u	n	n	n	n
SMILES	RORgamma inh	VP16 counter	Six1-Eya2 blk	CBFb-RUNX1 inh	CtBP-E1A blk	MBNL1 CUG block
Nc1ccc(-c2nc3ccccc3[nH]2)cc1	n	n	n	n	n	n
Cc1cc(N/N=C/c2ccc(N(C)C)cc2)nc(NCc2ccccc2)n1	n	n	n	n	n	n
O=C(N/N=C/c1ccc(Br)s1)Nc1ccccc1	n	u	n	n	n	x
S=C(NCc1cccnc1)Nc1ccc(Oc2ccccc2)cc1	u	u	n	n	n	n
C=CCNc1nnc(Cl)c2ccccc12	n	n[0.365 µM]	n	n	n	n
COc1cccc(/C=N/Nc2ccc([N+](=O)[O-])cn2)c1O	4.47µM	7.08µM	n	x	n	u
CCCCOC(=O)/C=C\C(=O)NC(N)=O	u	n	n	n	n	n
